hgDAF12 agonist: agonists of H. glycines DAF-12 nuclear receptor; HEK293 GAL4-hgDAF12 UAS-luciferase reporter, agonist luminescence; normalized to butyrate control; activation, % at 6.8 µM; hit rate 1.8% among 370,000; AID 687014;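 active = activation above a cutoff set at the mean of all screened compounds plus 3 SD, cut at about 10% in these data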
hcDAF12 agonist: activators of H. contortus DAF-12 nuclear receptor | HEK293 hcDAF-12 lit1-tk-luc reporter, luminescence; 0% DMSO, 100% Δ7-dafachronic acid | hit rate 1.4% among 370,000 | activation, % at 6.8 µM | AID 652067;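 active = activation above the mean of all tested compounds plus 3 SD, cut at about 5.5% in these data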
DAX1 inh-1: NR0B1 (DAX1) inhibition. P51843. HEK293 Gal4-DAX1 luciferase reporter, luminescence. inhibition, % at 6.75 µM. hit rate 0.99% among 340,000;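 active = inhibition above the mean over all tested compounds plus 3 SD, cut at about 4.2% in these data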;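 note: inhibition shows as a rise in luminescence from relieved DAX1 repression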
Target sequence (P51843 207-470 limits assumed): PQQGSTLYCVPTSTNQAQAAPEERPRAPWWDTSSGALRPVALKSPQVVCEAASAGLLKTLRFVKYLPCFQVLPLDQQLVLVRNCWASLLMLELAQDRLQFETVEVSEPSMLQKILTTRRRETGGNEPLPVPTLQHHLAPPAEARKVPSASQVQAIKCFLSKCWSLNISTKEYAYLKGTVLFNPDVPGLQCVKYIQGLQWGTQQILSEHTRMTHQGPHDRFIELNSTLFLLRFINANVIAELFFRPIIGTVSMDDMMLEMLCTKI
ssDAF12 agonist: activators of S. stercoralis DAF-12 nuclear receptor; hit rate 1% among 370,000; activation, % at 6.8 µM; HEK293 ssDAF-12/GRIP1 lit1-tk-luc reporter, luminescence; % of 3 µM dafachronic acid response;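 active = activation above the mean over all tested compounds plus 3 SD, cut at about 0.9% in these data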
DAX1 inh-2: DAX1 (NR0B1) inhibition, primary screen | HEK293T StAR-luciferase reporter, SF-1/DAX-1 repression relief | inhibition, % at 6.8 µM | hit rate 1.1% among 370,000 | AID 652010;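 active = inhibition above the mean over all tested compounds plus 3 SD, cut at about 3.6% in these data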;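 note: higher inhibition means more luminescence from relief of DAX-1 repression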
AHR activator: human AHR activation; AHR-responsive luciferase reporter cells, luminescence; P35869; activation, % at 5 µM; hit rate 2.5% among 320,000; in the data active = activation above about 47%
A number is an active result; . = inactive; / = no result shown. This is a sample that favours compounds with a hit; in the whole collection about 5.7% have one here.

SMILES	hgDAF12 agonist	hcDAF12 agonist	DAX1 inh-1	ssDAF12 agonist	DAX1 inh-2	AHR activator
CCCCCCSc1ccc(-c2nc3ccc(Cl)cn3c2NCCCC)cc1OC	.	.	.	.	.	.
COc1ccc(OCC(=O)Nc2cccc(-c3nc4ccccc4[nH]3)c2)cc1	.	.	.	.	.	.
COc1ccc(NC(C)=O)cc1S(=O)(=O)Nc1ccc(C(=O)N2CCCC2)cc1	.	.	4.4	.	.	.
O=C1NC(=Nc2ccc3ccccc3c2)S/C1=C/c1ccco1	.	.	.	2.0	.	.
O=C(Nc1cnc2ccccc2c1)c1cccnc1	.	.	.	.	.	.
COc1cc2c(C)nc3onc(-c4ccccc4)c3c2cc1OC	.	.	.	.	.	71
c1ccc(SCc2nc(-c3ccncc3)no2)cc1	.	5.6	.	.	.	.
CC(=O)c1c(C)[nH]c(C(=O)Nc2ccc(Cl)cc2)c1C	.	.	.	.	.	.
Cc1cc(-n2c(SCC(=O)NCc3cccs3)nc3n[nH]c(C)c3c2=N)ccc1Cl	.	.	.	.	.	70
Nc1ccccc1S(=O)(=O)NC1=NCCCCC1	.	.	4.4	.	.	.
O=C(Nc1ccc(S(=O)(=O)NCc2ccccc2)cc1)Nc1ccc2c(c1)OCO2	/	/	.	/	/	52
COc1cc(/C=N/NC(=O)c2ccc(CN3C(=O)c4cccc5cccc3c45)cc2)cc(OC)c1O	.	.	.	.	.	.
O=C(NCc1ccccc1)C1COc2ccccc2O1 (configuration not stated)	.	.	.	.	.	.
CCOC(=O)N/N=C(\C)c1ccc(-n2cnnn2)cc1	12.8	.	.	.	.	.
CCCCN(C)C(=O)c1ccc2c(c1)N(CC)C(=O)c1ccccc1S2=O (configuration not stated)	.	.	4.7	.	.	.
COc1ccc(Nc2nc(N)c([N+](=O)[O-])c(N3CCOCC3)n2)cc1	.	.	.	.	.	.
Cc1ccc(OCC(=O)N/N=C\c2cn(Cc3ccccc3)c3ccccc23)cc1C	.	.	.	1.0	.	.
CCOC(=O)c1[nH]c2ccccc2c1NC(=S)Nc1ccccc1	.	6.0	.	2.0	.	49.4
CCOc1ccc(NC(=S)c2ccc3ccccc3n2)cc1	.	.	.	1.0	.	.
CN1N=C(/C=C/c2ccccc2)CCC1=O	.	.	.	.	.	.
CCN(CC)S(=O)(=O)c1cccc(C(=O)NC2=NCCS2)c1	.	.	.	.	.	.
CCOc1cc(/C=C/C(=O)c2ccc(O)cc2)ccc1OCC(=O)N(C)C	.	.	.	.	.	.
Cc1cc(N2CCOCC2)nc2ccccc12	.	.	.	.	.	.
O=C(Nc1ccc(Cl)cc1)OCCN1CCOCC1	.	.	.	.	.	/
Cc1cc2nc(/C=C/c3nc4cc(C)c(C)cc4[nH]3)[nH]c2cc1C	.	.	.	.	.	.
SMILES	hgDAF12 agonist	hcDAF12 agonist	DAX1 inh-1	ssDAF12 agonist	DAX1 inh-2	AHR activator
c1ccc(-c2ccc(C(c3ccccc3)n3ccnc3)cc2)cc1 (configuration not stated)	.	.	.	.	.	48
Cn1nccc1-c1coc2c(C(=O)N3CCOCC3)cccc12	.	.	/	.	.	/
CNC(=S)N/N=C/c1ccccc1Cl	.	.	.	.	.	60
COC(=O)CSc1nc2ccccn2c(=O)c1C=O	.	6.3	.	1.5	.	.
Cc1[nH]c2ccccc2c1/C=N/NC(=O)c1cccc(F)c1	.	.	7.8	.	.	.
Cc1cnc(NC(=O)CN2C(=O)C3CC=CCC3C2=O)s1 (configuration not stated)	.	.	.	.	.	.
COCCCN1C(=O)C(CC(=O)NCCCCc2ccccc2)CC(C(=O)N2CCOCC2)=C1C (configuration not stated)	.	.	.	.	.	/
CCn1c(SCC(=O)Nc2ccc(C(C)=O)cc2)nc2nc3c(cc2c1=O)COC(C)(C)C3	.	.	.	.	.	.
